Assay outcomes: PubChem BioAssay, several laboratories
Rows were chosen to be rich in hits. Some 4.5% of all compounds tested hit in one or more screens of this group.
PrPC surface inh – inhibitors of human cell surface prion protein PrPC, primary screen, cell-based, TR-FRET | Major prion protein (Homo sapiens), P04156 | TR-FRET read-out | inhibition, % at 13.8 µM | 370,000 tested, 0.43% active; in the data active means inhibition above about 24%
GDH-TPI counter-1 – GDH-TPI coupling enzyme inhibitors, primary screen, artefact control for M. tuberculosis FBA inhibitor project, biochemical, absorbance, full deck; GDH-TPI coupled enzyme counterscreen, NADH absorbance; inhibition, % at 4.8 µM; 360,000 tested, 1.2% active; AID 588335, 2011; in the data active means inhibition above about 30%
PfHsp40 rescue – rescue of yeast from PfHsp40 toxicity, primary screen, S. cerevisiae, ATP luminescence; 340,000 tested, 0.68% active; growth rescue, % at 12.5 µM; S. cerevisiae expressing PfHsp40, growth rescue; in the data active means growth rescue above about 28%, passing the limit was not always enough; inconclusive means no clear call, values can overlap the other calls;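 further: yeast W303a lacking pdr1 and pdr3 grown in galactose medium; growth measured after three days at 30 °C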
PrP UTR inh – inhibition of PrP 5' UTR reporter expression; inhibition, % (concentration not given with the values); AID 488862, 2010; cell-based PrP 5' UTR mRNA reporter, plate reader; 340,000 tested, 0.35% active; in the data active means inhibition above about 52%
FBA Mtb inh – Mtb FBA enzyme inhibitors, primary screen, biochemical, fluorescence, strain H37Rv | purified M. tuberculosis FBA, fluorescence read-out | inhibition, % at 1 µM | 360,000 tested, 2.3% active
Target sequence (P9WQA3 whole entry, looked up): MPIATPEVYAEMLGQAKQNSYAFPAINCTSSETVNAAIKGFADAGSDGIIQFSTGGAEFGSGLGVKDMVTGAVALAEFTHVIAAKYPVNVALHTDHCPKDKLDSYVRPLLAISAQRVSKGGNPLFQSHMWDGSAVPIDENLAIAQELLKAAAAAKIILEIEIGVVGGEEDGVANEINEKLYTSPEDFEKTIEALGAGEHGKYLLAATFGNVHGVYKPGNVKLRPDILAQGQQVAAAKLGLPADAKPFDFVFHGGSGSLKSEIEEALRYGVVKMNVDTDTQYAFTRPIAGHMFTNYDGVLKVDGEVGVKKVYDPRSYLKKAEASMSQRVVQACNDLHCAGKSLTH
BJeLR lethal – MLPCN primary cell-based screen for lethality selective to Ras in HRASV12 cells. inhibition, % (concentration not given with the values). 300,000 tested, 0.17% active. BJeLR (HRASV12) viability, CellTiter-Glo ATP luminescence, 48 h; in the data active means inhibition above about 50%; inconclusive means no clear call, values can overlap the other calls
Mtb FBA confirm – M. tuberculosis aldolase blockers, biochemical, fluorescence, strain H37Rv, confirmation; shares compounds with FBA Mtb inh; purified M. tuberculosis FBA, fluorescence read-out; inhibition, % at 1 µM; 5,600 tested, 78% active; AID 651616, 2012
GDH-TPI counter-2 – GDH-TPI coupling enzyme inhibitors, artefact control for M. tuberculosis FBA inhibitor project, biochemical, fluorescence, high throughput. inhibition, % at 1 µM. 5,600 tested, 81% active. shares compounds with FBA Mtb inh. GDH-TPI coupled enzyme counterscreen; in the data active means inhibition above about 10%
Hits are given with their value; n = inactive; u = inconclusive; x = no result shown; + = active, no number. Unless noted, no stated cut-off is given here; in the data, active means inhibition above about 27%; inactive means the rest.

SMILES	PrPC surface inh	GDH-TPI counter-1	PfHsp40 rescue	PrP UTR inh	FBA Mtb inh	BJeLR lethal	Mtb FBA confirm	GDH-TPI counter-2
CN(C)S(=O)(=O)c1cccc(C(=O)N/N=C\c2ccnc3ccccc23)c1	n	x	x	x	x	x	x	x
COCCCNc1ccn2nc(-c3ccc(Cl)cc3)cc2n1	n	n	x	x	34	x	87	76
Cc1c(C)c2cc(Cl)c(OCc3nn[nH]n3)cc2oc1=O	n	n	n	n	55.5	n	92.0	75.0
COC(=O)Cc1c(C)c2ccc(OCC(C)=O)c(C)c2oc1=O	n	n	n	n	79	n	n	n
COC(=O)[C@]1(C)N[C@H](c2ccc(-c3cccc(Cl)c3)cc2)[C@@H]2C(=O)N(C)C(=O)[C@@H]21	n	n	n	n	n	x	x	x
Cc1c(O)ccc2c(CC(=O)N[C@@H](Cc3c[nH]c4ccccc34)C(=O)O)cc(=O)oc12	n	n	n	n	37.8	n	89.4	61.7
C=CCNC(=O)/C(=C\c1ccco1)NC(=O)c1ccco1	n	n	n	n	59	n	81	72
Cc1nc2ccc(S(=O)(=O)NCC(=O)NCc3ccccc3C)cc2s1	n	x	x	x	x	x	x	x
CCOC(=O)N1CCN(C(=O)Nc2ccc3nc(C)c(C)nc3c2)CC1	n	n	n	n	43	n	+	+
COc1ccc(CCN2C(=O)c3ccccc3C2(O)c2ncc[nH]2)cc1OC (stereo not given)	n	n	n	n	n	n	x	x
COc1cc(/C=N/NC(=O)CNC(=O)c2ccco2)ccc1O	n	n	n	n	n	n	x	x
N#Cc1ccc(-c2ccc(F)cc2)nc1Oc1ccc(Cl)c(Cl)c1	n	n	n	n	n	n	x	x
Cc1ccc(S(=O)(=O)NNC(=O)c2ccccc2-n2cccc2)cc1	n	n	n	n	32	n	57	52
Cc1cc(OCC(=O)NC(Cc2c[nH]c3ccc(O)cc23)C(=O)O)c2c(C)c(C)c(=O)oc2c1 (stereo not given)	n	n	n	n	32.6	n	+	+
Cc1cccc2[nH]c3c(N4CCC5(CC4)OCCO5)ncnc3c12	n	31.4	n	n	40.7	n	68.3	51.6
CC(C)=CC(=O)O[C@@H]1Cc2c(ccc3ccc(=O)oc23)OC1(C)C	n	n	n	n	32.5	x	34.6	25.7
Cc1c(-c2cc(C(=O)O)c3ccccc3n2)cnn1C	n	n	n	n	97	n	136	113
COc1ccccc1-c1nnc2n1N=C(c1ccc3c(c1)OCO3)CS2	n	x	x	x	x	x	x	x
CCCCn1nc2cc(C(=O)NCc3ccc(C(F)(F)F)cc3C(F)(F)F)ccc2c1OCC	n	n	n	n	n	n	x	x
COc1c2ccc(C(=O)NCc3cc(C(F)(F)F)cc(C(F)(F)F)c3)cc2nn1C	n	n	n	n	46	n	97	73
Cc1cccc(C)c1NC(=O)C1CCN(c2ncccn2)CC1	n	x	x	x	x	x	x	x
COC(=O)CSc1nc2sc3c(c2c(=O)n1-c1ccccc1)CCN(C)C3	n	n	n	n	n	n	x	x
CCOC(=O)CCc1c(C)nc2c(c(C)nn2-c2ccccc2)c1C	n	n	n	n	n	n	x	x
COC(=O)[C@@]1(C(C)C)N=C(c2cc(OC)c(OC)c(OC)c2)[C@]2(O1)C(=O)N(Cc1cn(-c3ccccc3)nn1)c1cccc(Cl)c12	n	x	x	x	x	x	x	x
O=C(Nc1ccccc1)c1ccccc1NS(=O)(=O)c1ccc(Cl)s1	n	n	n	n	n	n	x	x
SMILES	PrPC surface inh	GDH-TPI counter-1	PfHsp40 rescue	PrP UTR inh	FBA Mtb inh	BJeLR lethal	Mtb FBA confirm	GDH-TPI counter-2
COc1ccc(-c2cc(-c3ccccc3)nc(NN)n2)cc1OC	n	n	n	n	n	n	x	x
N#CC1(C#N)C(c2ccccc2)OC23CCCCC2C1(C#N)C(=N)O3 (stereo not given)	n	n	n	n	75	n	58	64
O=C(Nc1ccccc1)c1cccc(=O)o1	n	33	n	n	52	n	197	174
CCCCc1cc(=O)oc2cc(OCc3nn[nH]n3)ccc12	n	n	n	n	34.5	n	n	n
Cc1cccc(NC(=O)N2C[C@H]3C[C@@H](C2)c2cccc(=O)n2C3)c1	n	n	n	n	n	n	x	x
CCOc1cccc(-c2c(C(=O)N/N=C(\C)c3cccs3)nnn2-c2nonc2N)c1	n	n	n	n	n	n	x	x
Cc1cc(OC(C)C(=O)NCC2CCC(C(=O)O)CC2)c2c(C)c(C)c(=O)oc2c1 (stereo not given)	n	n	n	n	n	n	x	x
CCC1CCCCN1Cc1c(O)ccc2c(=O)c(-c3ccccc3)coc12 (stereo not given)	n	n	n	n	54	n	41	32
CC(Oc1ccc(Cl)cc1)c1ccc(C#N)c(=O)[nH]1 (stereo not given)	n	n	n	n	33.5	n	122.9	97.0
COC(=O)c1ccc(C(=O)OC)c(NC(=S)N2CCN(C(=O)C3CCCO3)CC2)c1 (stereo not given)	n	n	n	n	28	n	113	89
COC(=O)c1oc2ccc(Cl)cc2c1N	n	n	n	n	67.3	n	n	n
Cc1ccccc1-c1nc(NC(C)C)nc2ccsc12	n	n	x	x	64	x	+	+
Cn1ccnc1C(=O)O[C@@H]1CCC[C@@]2(C(=O)N(Cc3ccccc3)c3ccccc32)[C@H]1NC(=O)CCc1ccccc1	n	x	x	x	x	x	x	x
O=C(NCCc1ccccc1)C1CC(=O)N(c2ccc3c(c2)OCCO3)C1 (stereo not given)	n	n	n	n	28.2	n	38.4	20.6
CCN(C(=O)COC(=O)c1oc2ccc(OC)cc2c1C)C1CCCCC1	n	n	n	n	30	n	103	78
C[C@H]1COc2cccc(N3CCCC3)c2S(=O)(=O)N1C	n	x	x	x	x	x	x	x
CCn1nnc(NC(=O)c2cccc(-c3cc4ccccc4oc3=O)c2)n1	n	n	n	n	48.5	n	153.4	118.5
COc1ccc2oc(C(=O)NC(C)c3ccccn3)c(C)c2c1 (stereo not given)	n	n	n	n	33	x	94	83
C=CCn1cc(-c2ccccc2)cc(C#N)c1=O	n	n	n	n	73	n	n	n
O=C(Nc1ccc(F)cc1)OCc1cn(Cc2cccc(F)c2F)nn1	n	x	x	x	x	x	x	x
COC(=O)[C@]12C[C@H](CC(=O)N3CCOCC3)C(=O)N(CCc3ccc(OC)c(OC)c3)C1=C[C@H](C(C)C)O[C@@H]2C1CC1	n	x	x	x	x	x	x	x
CCOc1nc(-c2ccc(OC)cc2)ccc1-c1noc(C)n1	n	n	n	n	76.2	n	91.7	77.6
Cc1cc(C2(c3ccc(O)c(C)c3)OC(=O)c3ccccc32)ccc1O	n	n	n	n	n	n	x	x
